Structures are written as SMILES. Values joined by “and” are separate entries in the source; they are usually repeats but may differ in a detail not shown here. Equal values may be shown once. Compounds without any hit were thinned out: in the full panel of roughly 83,000, 20% have a hit.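 For each line, cells grew in 96-well plates with the test compound present at a single concentration for 48 hours.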 A number with no mark means an inactive call. Active and inactive are the calls of the source. Rule for the calls: active = growth percent below 10; inactive = the rest.

For this experiment, the system named is MDA-MB-468 breast. Description: NCI-60 one-dose screen, 48 h (100 = growth as untreated, 0 = no growth, -100 = all killed). As to conditions: 10 µM unless noted.
Take `CC(NC(=O)CCl)c1ccccc1` (stereo not given): the growth was 89%.

As for `[2H]C([2H])([2H])Oc1cc(F)ccc1/C=C/C(=O)/C=C(/C=C/c1ccc(F)cc1OC([2H])([2H])[2H])OB(F)F`, the growth was 46.1%. The result for `COc1cccc(/C=C2\CCc3ccccc3C2=O)c1` reads 63.9%. The result for `CCN(CC)CCNc1c(C)cc(CO)c(Cl)c1C` reads -8.33% (active); that for `CCC(C)(c1cc(C(C)(C)C)c(O)c(C(C)(C)C)c1)c1cc(C(C)(C)C)c(O)c(C(C)(C)C)c1`, 112%; that for `CC(=O)Nc1ccc(O)cc1`, 105% and 111%. In the case of `O=[N+]([O-])c1ccc([I+]c2ccccc2)cc1` it was -5.9% (active). In the case of `O=C(c1ccccc1O)N1CCCC1`, the growth was 94.1%. In the case of `O=S(=O)(Nc1ccc(OC(F)F)cc1)c1ccc(-c2cnc(C3CC3)o2)cc1` it was -9.07% (active). Turning to `CCN(CC)CCOc1ccc(C(=C(C)c2ccc(OC)cc2)c2ccc(OCCN(CC)CC)cc2)cc1`, the growth is -70.1% (active).

For `CC(C)OC(=O)OCOP(=O)(OCOC(=O)OC(C)C)C1CCCN(O)C1=O` (stereo not given), the growth is 36.3%. The result for `Cc1nc2ccccc2c(C(=O)O)c1O` reads 99.9%; that for `O=C1Cc2cc(CCn3cncn3)c(Cl)cc2N1`, 35.1%.

As to `COc1ccc(N=C(c2ccccc2)C2C(=O)c3ccccc3C2=O)cc1`, the growth was 72.5%. The result for `Nc1cc(-c2c[nH]c3ccc(Cl)cc23)nc2cc(-c3c[nH]c4ccc(Cl)cc34)nn12` reads 68.2%; that for `CCN(CC)CCNC(=O)c1cn2ncnc(Oc3ccc(NC(=O)Nc4ccc(Cl)c(C(F)(F)F)c4)cc3)c2c1C`, -80.7% (active); that for `CC1(COc2ccc3c(c2)ncn3-c2ccc3cccc(N4CCC(N)CC4)c3n2)COC1`, -20.6% (active). Turning to `CCN(CC)CCOC(=O)Nc1c(C(C)C)cccc1C(C)C`, the growth was 97.3%. The result for `N#Cc1c(-c2ccc(Cl)cc2)c(C#N)c2c(C#N)c(N)nn2c1N` reads 80.1%. Consider `Nc1cccc2c1CN(C1CCC(=O)NC1=O)C2=O` (stereo not given), for which the growth was 84%.

Regarding `CCOC(=O)CCC(=O)O[C@H]1[C@H](O[C@@H]2[C@@H](C)[C@H](O[C@H]3C[C@@](C)(OC)[C@@H](O)[C@H](C)O3)[C@@H](C)C(=O)O[C@H](CC)[C@@](C)(O)[C@H](O)[C@@H](C)C(=O)[C@H](C)C[C@@]2(C)O)O[C@H](C)C[C@@H]1N(C)C`, the growth is 109%.

For the compound `CC(=O)c1cc2c(N)c(C(=O)Nc3cccc(Cl)c3)sc2nc1C`, the growth is 45.3%. In the case of `COc1cc(/C=C/C(=O)c2ccc(NC(=O)CN3CCN(c4cc5c(cc4F)c(=O)c(C(=O)O)cn5C4CC4)CC3)cc2)cc(OC)c1OC` it was -1.82% (active).

As to `O=C1/C(=C\c2cccn2Cc2ccc(F)cc2)c2ccccc2N1c1c(Cl)cccc1Cl`, the growth is 9.21% (active). Regarding `N#CC1=C(N)Oc2c(sc3c(Br)cccc23)C1c1ccccn1` (stereo not given), the growth was 25.6%. The result for `CC1=C[C@H]2c3c(c(O)c(O)c4oc5ccccc5c(=O)c34)[C@H](c3cc(O)c(O)c4oc5ccccc5c(=O)c34)[C@H]2C(C)(C)C1` reads 25.2%. The result for `CN1CCN(C(=O)C(C)(C)c2ccc(C(=O)Nc3cn4cc(-c5ccncc5)ccc4n3)cc2)CC1` reads -16.2% (active); that for `COc1ccc(C2CC(c3ccc(OC)c(OC)c3)=NN2C(=O)c2cc(OC)c(OC)c(OC)c2)c(OC)c1` (stereo not given), 53.6%; that for `S=c1[nH]nc2sc3ccccc3n12`, 122%. In the case of `CCN(CC)CCCNc1ccnc2cc3ccccc3cc12` it was 75.9%; in that of `C[N+]1(CCc2ccccc2)CCC(CCC2CC[N+](C)(CCc3ccccc3)CC2)CC1` (stereo not given), 28.8%. In the case of `CC1=C(/C=C/C(C)=C/C=C/C(C)=C/CO)C(C)(C)CCC1`, the growth is 103%. In the case of `COc1ccc2c(CCC(c3ccccc3)c3ccccc3)c3[n+](cc2c1OC)CCc1cc2c(cc1-3)OCO2` it was -29.9% (active).

Take `COc1ccc(C(=O)c2ccc(C)cc2)c(OC)c1OC`: the growth was 20.5%. In the case of `CC(C)C(C)C(N)C(=O)O` (stereo not given) it was 107%. The result for `COc1ccc(OC)c(/C=C/C(=O)N/N=C/c2ccc(Cl)cc2)c1` reads -4.03% (active); that for `CCCC(O)Cn1ncc(C(=O)OCC)c1NC(=O)NCc1ccccc1F` (stereo not given), 75.9%. The result for `C=CC(=O)N[C@H](/C=C/C(=O)OCC)Cc1ccc(-c2cc(Cl)cc(Cl)c2)cc1` reads 88%; that for `CN1CCN(C(=O)OCc2nc3c(N4CCOCC4)nc(-c4ccccc4)nc3n2C)CC1`, -59% (active); that for `Oc1ccc(-c2nc3ccc(/C(=N\N=C\c4ccc(Cl)cc4)c4ccccc4)cc3[nH]2)cc1`, 79.5%.
